Experimental data as given in PubChem BioAssay (NCATS).
Records with an inconclusive call do not appear. Where a call stands in place of a potency, no number is given. Unmarked numbers belong to inactive results. Activity calls are given as the source filed them. The call rests on the fitted dose curve; in most records, active means well fitted cell-killing curve with a large enough effect; inconclusive means small, poorly fitted or top-dose-only effect; inactive means flat fitted curve, though single readings scatter.

Test: qHTS of pediatric cancer cell lines to identify multiple opportunities for drug repurposing: Primary screen for BT-37 cells (AID 1347094)
Conditions: BT-37 viability, CellTiter-Glo luminescence, 48 h; series mostly up to 57.3 µM
Excerpt: Drug repurposing or repositioning has been offered as a strategy for drug development in oncology programs. This approach has special potential for childhood cancers and other rare or orphan diseases, where the expected return on new drug development has been a disincentive to pharmaceuticals. […] In this project we exploit the poly-pharmacology of drugs to discover new indications via phenotypic screening of a panel of 19 well-characterized cell lines derived from solid tumors seen in children and adolescents. The goal is to identify approved drugs with previously unrecognized anticancer properties that has the potential to reveal new mechanisms and biological processes involved in carcinogenesis or drug resistance. We employed a titration-based paradigm (quantitative high-throughput screening or qHTS), where all compounds were tested at multiple concentrations for their effect on cell viability. Concentration-response curves (CRCs) were derived directly from the primary screen, and both potency and efficacy values were used to identify compounds with robust bioactivity profiles. We screened the NIH Chemical Genomics Center (NCGC) Pharmaceutical Collection (NPC) and Mechanism Interrogation Plate (MIPE) small molecule collections of approved and investigational compounds against these cell lines; and measured metabolically active cells after 48 hours of compound treatment as a proxy for cell viability. […] Assay Submitter: Nathalia J. Martinez, National Center for Advancing Translational Sciences, National Institutes of Health, Rockville, MD, USA; email: natalia.martinez@nih.gov Shen, M et al. Quantitative high-throughput phenotypic screening of pediatric cancer cell lines identifies multiple opportunities for drug repurposing. Oncotarget 2017 Dec 19;9(4):4758-4772. PMID 29435139.
The cells were obtained from University of North Carolina (UNC), Pediatric Preclinical Testing Program (PPT), and Coriell Institute (CI). qHTS cell viability assay: Cells were assayed in growth media at a density of 500-1,000 cells/well. Five microliters of cells were dispensed into 1,536-well, white, solid-bottom, TC-treated plates (Greiner Bio One) using a multidrop dispenser and incubated at 37 degrees C, 5% CO2, under a humidified atmosphere for 5 hours. Twenty-three nanoliters of compounds and controls (neutral control DMSO or positive control bortezomib at final concentration of 2.3 µM) were subsequently transferred by Kalypsys pintool. For primary screens, the MIPE collection was tested at 11-point dilutions (final concentrations range from 0.78 nM to 46 µM) and the NPC collection at 8-point dilutions (final concentrations range from 0.59 nM to 46 µM). Compounds tested in follow-up screens were assayed at 11-point dilutions. Cells were incubated for 48 hours, followed by addition of 3 µL of CellTiter-Glo (Promega). After a 15 min incubation at room temperature, samples were analyzed for luminescence intensity using a ViewLux High-throughput CCD imager equipped with clear filters.
Potency means the concentration at half of the fitted maximal effect.

Compound | Potency | activity change, negative = cytotoxic
C=CCc1cccc(C=NNC(=O)CN2CCN(Cc3ccccc3)CC2)c1O | 9.68 µM (active) | 
CCOC(=O)[C@H]1O[C@H]1C(=O)N[C@@H](CC(C)C)C(=O)NCCC(C)C | inactive | 
CN[C@@H]1CN(c2ccc3c(=O)c(C(=O)O)cn(-c4nccs4)c3n2)C[C@@H]1OC | 3.35 µM (active) | 
O=C(Nc1ncc(SCCN2CCCC2)s1)[C@]1(c2ccc(S(=O)(=O)C3CC3)cc2)C[C@@H]1C1CCCCC1 | 30.6 µM (active) | 
Cn1c(=O)c(Oc2ccc(F)cc2F)cc2cnc(NC3CCOCC3)nc21 | inactive | 
C[C@@H](O)[C@H]1C(=O)N2C(C(=O)OCOC(=O)C(C)(C)C)=C(SC3CN(C4=NCCS4)C3)[C@H](C)[C@H]12 | inactive | 
CCC(=O)N1CCN(c2ccc(-n3c(=O)ccc4cnc5ccc(-c6cnc7ccccc7c6)cc5c43)cc2C(F)(F)F)CC1 | 0.0217 µM (active) | 
Nc1[nH]nc2nnc(-c3c(-c4ccccc4)nn4ccccc34)cc12 | 2.73 µM (active) | 
CO[C@H]1C=CO[C@@]2(C)Oc3c(C)c(O)c4c(O)c(c(C=NN5CCN(C)CC5)c(O)c4c3C2=O)NC(=O)C(C)=CC=C[C@H](C)[C@H](O)[C@@H](C)[C@@H](O)[C@@H](C)[C@H](OC(C)=O)[C@H]1C |  | -9.92% [at 11.5 µM]
CCOC(=O)[C@@H](N)CCC(=O)N[C@@H](CSCc1ccccc1)C(=O)N[C@@H](C(=O)OCC)c1ccccc1 | inactive | 
O=[N+]([O-])c1ccc(Nc2ccccc2-c2ccccc2)c2nonc12 | inactive | 
Fc1ccc(C(c2ccc(F)cc2)N2CCN(CC=Cc3ccccc3)CC2)cc1 | inactive | 
Nc1nc(Cl)nc2c1ncn2[C@@H]1O[C@H](CO)[C@@H](O)[C@H]1F | 0.0485 µM (active) | 
CCCCOCCOc1nc(-c2ccc(C(=O)O)c(F)c2)sc1C | inactive | 
CN[C@@H]1[C@@H](O)[C@@H](O[C@@H]2[C@@H](O)[C@H](O[C@H]3O[C@H](CN)[C@@H](O)[C@H](O)[C@@H]3O)[C@@H](N)C[C@@H]2NC(=O)[C@@H](O)CN)OC[C@]1(C)O | inactive | 
C[C@@]1(c2cc(-c3cncnc3)c(F)cc2F)CCSC(N)=N1 | 3.06 µM (active) | 
Cc1cn([C@@H]2C[C@@H](O)[C@H](CO)O2)c(=O)[nH]c1=O | inactive | 
CN1C(=O)C[C@H](C(=O)N[C@@H](Cc2cnc[nH]2)C(=O)N2CCC[C@@H]2C(N)=O)NC1=O | 24.3 µM (active) | 
CCOc1ccccc1N=Nc1c(C)[nH]n(-c2nc(-c3ccccc3)cs2)c1=O | inactive | 
OC[C@H]1O[C@@H](OCCc2ccc(O)cc2)[C@H](O)[C@@H](O)[C@H]1O | inactive | 

Compound | Potency | activity change, negative = cytotoxic
C[C@]12CC[C@@H]3c4ccc(O)cc4CC[C@H]3[C@H]1[C@@H](O)[C@@H](O)[C@H]2O | inactive | 
COc1c(C)c2c(c(O)c1CC=C(C)CCC(=O)O)C(=O)OC2 | 1.53 µM (active) | 
CCNC(=O)c1noc(-c2cc(C(C)C)c(O)cc2O)c1-c1ccc(CN2CCOCC2)cc1 | 0.137 µM (active) | 
NCC1CCC(C(=O)O)CC1 (stereo not given) | inactive | 
CC(=O)OCC(=O)[C@@]12OC(C)(C)O[C@H]1C[C@H]1[C@@H]3C[C@H](F)C4=CC(=O)C=C[C@]4(C)[C@@]3(F)[C@@H](O)C[C@@]12C | inactive | 
COc1ccc(-c2ccc3ncc4c(c3c2)n(-c2ccc(N3CCNCC3)c(C(F)(F)F)c2)c(=O)n4C)cn1 | 0.0306 µM (active) | 
CCOC(=O)[C@H](CCc1ccccc1)N[C@@H](C)C(=O)N1CCCC1C(=O)O (stereo not given in full) | inactive | 
Cc1ccc(C(=O)N(CCCN)[C@@H](c2oc3cc(Cl)ccc3c(=O)c2Cc2ccccc2)C(C)C)cc1 | 0.001 µM (active) | 
CCOC(=O)N1CCN([N+]([O-])=NOc2cc(ON=[N+]([O-])N3CCN(C(=O)OCC)CC3)c([N+](=O)[O-])cc2[N+](=O)[O-])CC1 | inactive | 
Cc1ccc(NC(=O)c2ccc(CN3CCN(C)CC3)cc2)cc1Nc1nc(-c2cccnc2)cs1 | 24.3 µM (active) | 
CC(NCCc1ccc(O)cc1)C(O)c1ccc(O)cc1 (stereo not given) | inactive | 
CN[C@H]1[C@@H](O[C@@H]2[C@H](O[C@@H]3[C@@H](O)[C@@H](O)[C@@H](N=C(N)N)[C@@H](O)[C@@H]3N=C(N)N)O[C@H](C)[C@@]2(O)C=O)O[C@@H](CO)[C@@H](O)[C@H]1O |  | 3.99% [at 11.5 µM]
CCN1CCN(c2ccc(Nc3cc(N(C)C(=O)Nc4c(Cl)c(OC)cc(OC)c4Cl)ncn3)cc2)CC1 | inactive | 
CON(C)C(=O)N1N=C(c2cc(F)ccc2F)S[C@]1(CCCN)c1ccccc1 | inactive | 
C[C@@H]1C[C@H]2[C@@H]3CCC4=CC(=O)C=C[C@]4(C)[C@@]3(F)[C@@H](O)C[C@]2(C)[C@@]1(O)C(=O)CO | inactive | 
CC(C)(OCc1nn(Cc2ccccc2)c2ccccc12)C(=O)O | inactive | 
CC(C)CN(C[C@@H](O)[C@H](Cc1ccccc1)NC(=O)O[C@H]1CO[C@H]2OCC[C@H]21)S(=O)(=O)c1ccc(N)cc1 | 6.11 µM (active) | 
O=C(O)C1=CC(O)C(O)[C@H](O)C1 (stereo not given in full) | inactive | 
COc1cc2nccc(Oc3ccc(NC(=O)Nc4cc(C)on4)c(Cl)c3)c2cc1OC | 24.3 µM (active) | 
COc1cc2nccc(Oc3ccc(NC(=O)Nc4ccc(F)cc4F)c(F)c3)c2cc1OC | inactive | 
